In the library only some 7.8% were active in any assay of this set; here they are far more common.
MITF inh: MITF inhibition; 37,000 compounds, 0.28% hits; TRPM1 promoter luciferase, luminescence, 24 h; inhibition, % (concentration not given with the values); in the data active = inhibition above about 85%; inconclusive = no clear call, values can overlap the other calls; inactive = below about 68%;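 also: human melanocyte line stably carrying TRPM1 promoter luciferase reporter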
NOMO-1 viab: STK33 inhibitor candidate reducing NOMO-1 cell viability | NOMO-1 AML viability, CellTiter-Glo luminescence, 72 h | inhibition, % (no concentration beside the values) | 37,000 compounds, 7.5% hits | AID 2330; in the data active = inhibition above about 80%; inconclusive = no clear call, values can overlap the other calls
PD-1 reversal: reversal of PD-1 mediated T-cell inhibition | primary human CD4 T cells, PD-L1 beads, CellTiter-Glo 96 h | activation, % (concentration not given with the values) | 29,000 tested, under 10 active; call rule not given here;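 also: 0% = median vehicle wells and 100% = positive control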
Hedgehog inh: Sonic Hedgehog pathway inhibition | Shh-LIGHT2 Gli-luciferase reporter, 30 h | inhibition, % (no concentration beside the values) | 22,000 compounds, 2.1% hits | AID 2313;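 active = mean inhibition across valid replicates above about 65%, limit read from the data; inconclusive = mean under the limit, yet half or more replicates past it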;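 also: pathway switched on by Shh-conditioned medium diluted 1 in 25 in low serum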
The depositor's hits bear a star; u = inconclusive; x = no result given.

SMILES	MITF inh	NOMO-1 viab	PD-1 reversal	Hedgehog inh
Cc1ccc(S(=O)(=O)N(C)C[C@H]2Oc3ccc(NC(=O)Nc4ccc5c(c4)OCO5)cc3CC(=O)N([C@@H](C)CO)C[C@H]2C)cc1	39	48	-1	u
C[C@H](CO)N1C[C@H](C)[C@H](CN(C)Cc2ccccc2)Oc2ccc(NC(=O)Cc3cn(C)c4ccccc34)cc2CC1=O	19	-1	x	9
Cc1ccc2c(C)c(C(=O)Nc3sc4c(c3C(=O)NCc3cccnc3)CCCC4)oc2c1	-9	0	x	x
COc1ccc2c(c1)SC1=NC(=O)C(Cc3ccccc3)C(=O)N12 (configuration not stated)	14	6	1	20
C[C@H]1CN([C@@H](C)CO)C(=O)c2cc(NC(=O)Cc3cn(C)c4ccccc34)ccc2O[C@H]1CN(C)Cc1ccc(Oc2ccccc2)cc1	21	31	-2	x
C[C@@H]1CN([C@H](C)CO)C(=O)Cc2cc(NC(=O)CCC(F)(F)F)ccc2O[C@H]1CN(C)Cc1ccccc1	-4	-5	1	-49
COc1ccc(-c2cc(-c3cccs3)nc(SC(C(=O)O)c3ccccc3)c2C#N)cc1 (configuration not stated)	30	92*	-6	x
CCOC(=O)CSc1nc(Nc2ccccc2)c2cnc(N3CCOCC3)nc2n1	4	112*	-3	42
O=C(NC1CCN(C(=O)c2c(Cl)cccc2Cl)CC1)C1CCCCC1	-4	13	1	-70
O=C(c1ccc(Br)cc1)N1Cc2ccccc2NC1=S	-6	125*	0	5
CC(=O)c1cccc(NC(=O)Nc2nn(Cc3c(F)cccc3Cl)cc2Br)c1	23	106*	-9	x
CCNC(=S)N1N=C2c3ccccc3CCC2C1c1ccc(F)cc1 (configuration not stated)	6	113*	-1	x
C[C@]12CCC3c4ccc(O)cc4CCC3C1CCC2=O (some centres not stated)	-32	19	x	89*
Cc1ccc(S(=O)(=O)Nc2ccc3c(c2)C(=O)N([C@@H](C)CO)C[C@@H](C)[C@@H](CN(C)Cc2ccc(C(F)(F)F)cc2)O3)cc1	27	98*	-1	x
COC(=O)c1cccc(NC(=O)CSc2nnc(-c3cc(OC)cc(OC)c3)o2)c1	-9	-4	1	x
COc1ccc2c(c1)CCC(=O)C2	-19	3	0	-63
Cc1ccc(S(=O)(=O)Nc2ccc3c(c2)C(=O)N([C@H](C)CO)C[C@@H](C)[C@@H](CN(C)Cc2ccc(C(F)(F)F)cc2)O3)cc1	14	122*	-2	10
C=CC(C)(C)c1[nH]cnc1/C=C1\NC(=O)C(C(C)C)NC1=O (configuration not stated)	14	106*	1	-6
C[C@H](CO)N1C[C@H](C)[C@H](CN(C)Cc2ccc(-c3ccccc3)cc2)Oc2c(NC(=O)C3CCCCC3)cccc2C1=O	0	119*	-2	0
Cc1ccc(S(=O)(=O)N(C)C[C@@H]2Oc3ccc(NC(=O)Nc4ccccc4)cc3CC(=O)N([C@@H](C)CO)C[C@@H]2C)cc1	35	124*	x	-12
Cc1cc(C)cc(Sc2ccc3nnc(-c4ccccc4)n3n2)c1	55	122*	-5	67*
CCCN1CCC2(CC1)C(C#N)=C(S)NC(=O)C2C#N (configuration not stated)	4	27	5	-7
C[C@@H]1CN([C@H](C)CO)C(=O)c2cc(NC(=O)Cc3ccccc3)ccc2O[C@@H]1CN(C)Cc1ccc(C(=O)Nc2ccccc2N)cc1	-29	105*	-3	x
CCOc1cc(/C=C2/SC(=N)N(c3nccs3)C2=O)ccc1OCCN1CCOCC1	35	112*	-49	38
C[C@H]1CN([C@@H](C)CO)C(=O)c2cc(NC(=O)Nc3cccc4ccccc34)ccc2O[C@@H]1CN(C)Cc1ccc(Oc2ccccc2)cc1	-6	121*	-4	14
SMILES	MITF inh	NOMO-1 viab	PD-1 reversal	Hedgehog inh
CCOC(=O)c1cnc2ccc(OCC)cc2c1N(C)Cc1ccccc1	30	96*	-3	13
COc1ccc(NC(=O)CSc2nc(C)c3c(n2)CCCC3)c([N+](=O)[O-])c1	-6	26	-1	x
C[C@@H]1CCCCO[C@H](CN(C)Cc2ccc(C(F)(F)F)cc2)[C@@H](C)CN([C@H](C)CO)C(=O)c2cc(NC(=O)NC3CCCCC3)ccc2O1	13	94*	-5	40
O=C(Nc1ccccc1C(F)(F)F)C1Sc2nnc(-c3ccccc3)n2NC1c1ccc(F)cc1 (configuration not stated)	25	48	-2	20
Cc1noc(C)c1NC(=O)Nc1ccc2c(c1)CC(=O)N([C@@H](C)CO)C[C@H](C)[C@H](CN(C)Cc1ccc(C(=O)Nc3ccccc3N)cc1)O2	11	88*	0	x
C[C@H](CO)N1C[C@H](C)[C@@H](CN(C)Cc2ccc(Oc3ccccc3)cc2)Oc2c(NC(=O)Nc3ccccc3)cccc2C1=O	27	85*	-8	40
COc1ccc(CN(C)C[C@@H]2Oc3ccc(NC(=O)Nc4cccc5ccccc45)cc3C(=O)N([C@@H](C)CO)C[C@H]2C)cc1	10	26	0	-8
C[C@H]1CN([C@@H](C)CO)C(=O)c2cccc(NC(=O)Nc3ccc4c(c3)OCO4)c2O[C@H]1CN(C)Cc1ccc2c(c1)OCO2	3	28	1	-22
CC(=O)OCC1(C)CC2[C@]3(CO[C@@]24CCC2[C@@]5(C)CC[C@H](O[C@@H]6OC[C@@H](O)[C@H](O)[C@H]6O)[C@@](C)(CO)C5CC[C@@]2(C)[C@]4(C)C[C@H]3O)[C@@H](O)C1 (some centres not stated)	7	123*	-6	76*
CCCc1c(Cc2c(F)cccc2Cl)c(=O)oc2cc(O)ccc12	55	120*	-4	55
Cc1ccc(NC(=S)C(C#N)C(N)=O)cc1Cl (configuration not stated)	-7	108*	-7	39
Cc1ccc(S(=O)(=O)c2ccc(-c3ccccc3)cc2)cc1	2	12	3	x
COc1ccc(CN(C)C[C@@H]2Oc3c(NC(=O)Nc4ccc(C(F)(F)F)cc4)cccc3C(=O)N([C@@H](C)CO)C[C@H]2C)cc1	55	116*	-8	15
C[C@H]1CN([C@@H](C)CO)C(=O)c2cc(NC(=O)Nc3ccc(C(F)(F)F)cc3)ccc2O[C@H]1CN(C)CC1CCCCC1	9	105*	-10	44
C[C@H](CO)N1C[C@H](C)[C@@H](CN(C)Cc2ccc(C(=O)Nc3ccccc3N)cc2)Oc2c(NC(=O)Nc3ccccc3)cccc2C1=O	2	127*	-2	x
Cc1ccccc1NC(=O)c1ccccc1NC(=O)c1ccccc1	12	30	1	-33
C[C@@H]1CN([C@H](C)CO)C(=O)Cc2cc(NC(=O)Nc3ccccc3)ccc2O[C@@H]1CN(C)Cc1ccc(-c2ccccc2)cc1	13	107*	-6	4
COC(=O)c1ccccc1NC(=O)c1cc(-c2ccccn2)nc2c(C)c(Cl)ccc12	0	22	x	x

High-throughput results from PubChem BioAssay.
